This passage reports Potency and viability (% of control) results from PubChem BioAssay (NCATS).

Inconclusive results are not listed. A call without a number means that no potency is given here. Unmarked numbers belong to inactive results. Calls of active or inactive are those of the source. The call rests on the fitted dose curve; in most records, active means well fitted curve in the direction sought with a large enough effect; inconclusive means small, poorly fitted or top-dose-only effect, or another doubt; inactive means no such curve, though single readings can be large; an effect the other way counts as inactive or inconclusive.
Further: nearly all actives have a fitted effect of over 40% in size.

Sequence of Cytochrome P450 3A7 (Homo sapiens) (P24462 whole entry, looked up): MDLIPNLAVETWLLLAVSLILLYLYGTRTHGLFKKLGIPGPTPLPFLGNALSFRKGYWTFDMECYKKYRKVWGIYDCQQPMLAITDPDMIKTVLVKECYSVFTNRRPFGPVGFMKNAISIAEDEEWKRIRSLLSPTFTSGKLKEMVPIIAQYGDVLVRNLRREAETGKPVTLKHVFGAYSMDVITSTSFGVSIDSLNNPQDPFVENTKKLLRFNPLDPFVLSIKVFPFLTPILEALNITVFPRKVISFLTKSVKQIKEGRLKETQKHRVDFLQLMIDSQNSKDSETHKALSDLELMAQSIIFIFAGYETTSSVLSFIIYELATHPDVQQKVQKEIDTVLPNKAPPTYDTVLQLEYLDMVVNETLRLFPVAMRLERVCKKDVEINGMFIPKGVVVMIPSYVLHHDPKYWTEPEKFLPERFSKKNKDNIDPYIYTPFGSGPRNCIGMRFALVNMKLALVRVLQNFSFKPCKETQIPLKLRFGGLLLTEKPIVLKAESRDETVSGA

The first assay addresses Cytochrome P450 3A7 (Homo sapiens) (UniProt P24462). The experiment in a line: Cytochrome P450 family 3 subfamily A member 7 (CYP3A7) small molecule antagonists: luciferase biochemical qHTS assay (AID 1963596). Particulars: P450-Glo CYP3A7 enzyme luminescence, 1 h; series mostly up to 57.4 µM. The procedure, abridged: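 Biochemical CYP3A7 activity measured with P450-Glo system: luciferin formed from proluciferin substrate in NADPH-driven reaction (1 h, room temperature) after 10 min compound preincubation. Signal in relative luminescence units.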
For orientation: qHTS replaces the single test concentration by a dilution series.
As to `CCCCCCCCCCCCCCC[C@H](O)[C@@H](N)CO`, the Potency entry was “inactive”. Still for that read-out and setting: the same measure for `CC(C)N=C(N)/N=C(\N)Nc1ccc(Cl)cc1`: “inactive”; for `Oc1c(I)cc(Cl)c2cccnc12`: “inactive”; for `CN1C(=O)c2ccccc2C1=O`: “inactive”. Still for that read-out and setting: for `Cc1ccc(S(=O)(=O)NC(=O)NC2CCCC2)cc1` the value was “inactive”. The same measure, in the same setting: for `CCNCc1nc2c(N)nc3ccccc3c2n1CC(C)(C)O` the value was “inactive”.

Test system in another assay: not listed separately
The experiment in a line: Viability qHTS for spleen associated tyrosine kinase inhibitor (SYKi) naive MV4-11 cells (AID 1963823). Further: potency means the concentration at half of the fitted maximal effect. To be noted: MV4-11 AML viability, CellTiter-Glo luminescence, 72 h; series mostly up to 45 µM. The procedure, abridged:
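Compounds were dispensed acoustically onto plates, MV4-11 cells (SYKi-naive) added at 500 per well, and plates incubated 72 hr at 37 C. CellTiter-Glo was added and luminescence measured after 10 min.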
On to `C/C(=C\CO[C@@H]1O[C@H](CO[C@H]2OC[C@](O)(CO)[C@H]2O)[C@@H](O)[C@H](O)[C@H]1O)C(C)(C)O`, for which the Potency result is “inactive”. Same read-out and setting: for `CCc1cc(CC[C@]2(C3CCCC3)CC(O)=C(Cc3nc4nc(C)cc(C)n4n3)C(=O)O2)cc(CC)n1` the value was 10.3 µM (active). Turning to `C[C@H]1C(=O)N2c3ccccc3[C@@]3(O)C[C@@H]4C(=O)N[C@](C)(c5nc6ccccc6c(=O)n54)N1[C@@H]23`, the Potency result is “inactive”. With `N[C@@H](Cn1ccc(=O)c(O)c1)C(=O)O`, the viability (% of control) is 88% [at 4.97 µM].

Take `CCC1OC(=O)C(C)CC(C)C(=O)/C(C)=C/C(C)C(=O)/C=C/C1(C)O` (configuration not stated): the Potency result was “inactive”. Regarding `O=c1c2ccccc2nc2n1CCC2O` (configuration not stated), the Potency entry is “inactive”. Same read-out and setting: the same measure for `CCOc1ccc(C(Nc2ccccn2)c2ccc3ccc(C)nc3c2O)cc1C` (configuration not stated): 23.1 µM (active).

In the case of `O=C(O)[C@H](Cc1ccccc1)Oc1ccc(-c2ccccc2)cc1`, the Potency entry is “inactive”. On the same count and under the same terms, the same measure for `COc1cccc(C(=O)N2CCN(C(=O)COc3cccc(C)c3)CC2)c1OC`: “inactive”; for `COc1cc(OC)c(C(=O)/C=C/c2ccccc2)c2c1C=CC(C)(C)O2`: 10.3 µM (active); for `CC1CCC2(O1)C(C)(C)CC(O[C@@H]1O[C@H](CO[C@@H]3OC[C@](O)(CO)[C@H]3O)[C@@H](O)[C@H](O)[C@H]1O)CC2(C)O` (some centres not stated): “inactive”.
